# In the supplement of paper PMC4466140:
# Assays:
# Assay in all cases: SPOT peptide array binding signal intensity (averaged, normalized) (arbitrary units (background-subtracted, floor 0; scale differs between SH3 domains)); higher = stronger binding of the SH3 domain to the peptide
# [1] = molecular target: AgAbp1
# Summary of the method: (§1)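 Peptides were synthetic 15-mers on cellulose membranes, with every cysteine replaced by serine. They were incubated overnight at 4°C with GST-SH3 domains from four yeast species at 10 μg/ml in TBS-based blocking buffer. Binding signal, the replicate-averaged normalized and background-subtracted spot intensity, is in arbitrary units that differ between domains.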
# [2] = molecular target: AgBbc1
# Summary of the method: as §1
# [3] = molecular target: AgBem1-D1
# Summary of the method: as §1
# [4] = molecular target: AgBzz1-D1
# Summary of the method: as §1
# [5] = molecular target: AgBzz1-D2
# Summary of the method: as §1
# [6] = molecular target: AgCyk3
# Summary of the method: as §1
# [7] = molecular target: AgFus1
# Summary of the method: as §1
# [8] = molecular target: AgHof1
# Summary of the method: as §1
# [9] = molecular target: AgHse1
# Summary of the method: as §1
# [10] = molecular target: AgLsb1
# Summary of the method: as §1
# [11] = molecular target: AgLsb4
# Summary of the method: as §1
# [12] = molecular target: AgMyo5
# Summary of the method: as §1
# [13] = molecular target: AgNbp2
# Summary of the method: as §1
# [14] = molecular target: AgRvs167
# Summary of the method: as §1
# [15] = molecular target: AgSho1
# Summary of the method: as §1
# [16] = molecular target: AgSla1-D1-D2
# Summary of the method: as §1
# [17] = molecular target: AgSla1-D3
# Summary of the method: as §1
# [18] = molecular target: CaAbp1-D1
# Summary of the method: as §1
# [19] = molecular target: CaAbp1-D2
# Summary of the method: as §1
# [20] = molecular target: CaBbc1
# Summary of the method: as §1
# [21] = molecular target: CaBem1-D1
# Summary of the method: as §1
# [22] = molecular target: CaBzz1-D1
# Summary of the method: as §1
# [23] = molecular target: CaBzz1-D2
# Summary of the method: as §1
# [24] = molecular target: CaCyk3
# Summary of the method: as §1
# [25] = molecular target: CaFus1
# Summary of the method: as §1
# [26] = molecular target: CaHof1
# Summary of the method: as §1
# [27] = molecular target: CaHse1
# Summary of the method: as §1
# [28] = molecular target: CaLsb1
# Summary of the method: as §1
# [29] = molecular target: CaLsb4
# Summary of the method: as §1
# [30] = molecular target: CaMyo5
# Summary of the method: as §1
binder,measurement,setting,value
RAPPPVPKKPSSRIA,SPOT peptide array binding signal intensity,[1],8420
same,SPOT peptide array binding signal intensity,[2],1600
same,SPOT peptide array binding signal intensity,[3],51.5
same,SPOT peptide array binding signal intensity,[4],3320
same,SPOT peptide array binding signal intensity,[5],373
same,SPOT peptide array binding signal intensity,[6],≤ 0
same,SPOT peptide array binding signal intensity,[7],≤ 0
same,SPOT peptide array binding signal intensity,[8],415
same,SPOT peptide array binding signal intensity,[9],102
same,SPOT peptide array binding signal intensity,[10],676
same,SPOT peptide array binding signal intensity,[11],48
same,SPOT peptide array binding signal intensity,[12],36.8
same,SPOT peptide array binding signal intensity,[13],3960
same,SPOT peptide array binding signal intensity,[14],230
same,SPOT peptide array binding signal intensity,[15],296
same,SPOT peptide array binding signal intensity,[16],≤ 0
same,SPOT peptide array binding signal intensity,[17],380
same,SPOT peptide array binding signal intensity,[18],2320
same,SPOT peptide array binding signal intensity,[19],4330
same,SPOT peptide array binding signal intensity,[20],1870
same,SPOT peptide array binding signal intensity,[21],12.5
same,SPOT peptide array binding signal intensity,[22],5970
same,SPOT peptide array binding signal intensity,[23],2940
same,SPOT peptide array binding signal intensity,[24],61.5
same,SPOT peptide array binding signal intensity,[25],28.5
same,SPOT peptide array binding signal intensity,[26],≤ 0
same,SPOT peptide array binding signal intensity,[27],1200
same,SPOT peptide array binding signal intensity,[28],0.5
same,SPOT peptide array binding signal intensity,[29],2220
same,SPOT peptide array binding signal intensity,[30],2.5
